Inconclusive results are not listed. Unmarked numbers belong to inactive results. Active and inactive are the calls of the source. The call rests on the fitted dose curve; in most records, active means well fitted inhibition curve with a large enough effect; inconclusive means small, poorly fitted or top-dose-only effect; inactive means flat fitted curve, though single readings scatter.
test system: CP238; assay: qHTS profiling for inhibitors of Plasmodium falciparum proliferation (AID 504749); further: nearly all actives have a fitted effect of over 60% in size;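 on activity, negative = inhibition: 0% = DMSO vehicle and full inhibition = artemisinin control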; conditions: P. falciparum in erythrocytes, SYBR Green DNA, 72 h; series mostly up to 28.7 µM; activity, negative = inhibition: at the top concentration
Method in brief: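 SYBR Green fluorescence of parasite DNA, read after lysis and overnight dark incubation, measured growth over 72 h in erythrocyte culture at 0.3% parasitemia and 2.5% hematocrit. Data normalised to DMSO and 0.29 uM artemisinin, with plate-drift correction.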
Potency means the concentration at half of the fitted maximal effect.

SMILES | activity, negative = inhibition | Potency
O=C(CCl)c1ccc(Oc2ccc(C(=O)CCl)cc2)cc1 | 5.65% | 
O=[N+]([O-])c1ccc(F)c([N+](=O)[O-])c1 | 0.895% | 
N#CC1(N2CCCCC2)CCCCC1 | 5.2% | 
CN1C2CCC1CC(OC(c1ccccc1)c1ccc(Cl)cc1)C2 (centres undefined) |  | 10 µM (active)
O=[N+]([O-])C(Br)(CO)CO | 6.48% | 
Clc1ccccc1Cl | -0.597% | 
CC(C)Nc1ccc(Nc2ccccc2)cc1 |  | 10 µM (active)
CC(=O)O[C@H]1CC[C@H]2[C@@H]3CCC4=CC(=O)CCC4=C3C=C[C@]12C | 3.52% | 
CCCC(C)(COC(N)=O)COC(=O)NC1CC1 (centres undefined) | -1.72% | 
CNC1(c2ccccc2Cl)CCCCC1=O (centres undefined) | -17.1% | 
FC(F)OC(F)(F)C(F)Cl (centres undefined) | 2.18% | 
O=C/C=C/c1ccccc1 | 1.43% | 
S=C(S)N1CCNCC1 | 7.02% | 
CNC(C)C(O)c1ccc(O)cc1 (centres undefined) | 6.47% | 
CCCCCCCCOC(=O)c1ccccc1C(=O)OCCCCCCCC | 1.32% | 
[O]=[Cr](=[O])([OH])[O][Cr](=[O])(=[O])[OH] |  | inactive
CCCCCl | -0.59% | 
ClC(Cl)(Cl)Cl | 1.1% | 
CC(C)(C)c1cc(O)ccc1O |  | 10 µM (active)
O=C1C2CC=CCC2C(=O)N1SC(Cl)(Cl)Cl (centres undefined) | -7.31% | 

SMILES | activity, negative = inhibition | Potency
CCOC(=O)c1ccccc1C(=O)OCC | 4.98% | 
NCC(O)c1cccc(O)c1 (centres undefined) | 4.28% | 
O=C(OCCN1CCCCC1)C(O)(c1ccccc1)c1ccccc1 | 3.23% | 
c1ccc2cc(CC3=NCCN3)ccc2c1 | 8.16% | 
CCCCCCCCCC(=O)O[C@H]1CC[C@H]2[C@@H]3CCC4=CC(=O)CC[C@]4(C)[C@H]3CC[C@]12C | 4.57% | 
O=[N+]([O-])c1ccccc1 | 2.17% | 
O=C(CS(=O)C(c1ccccc1)c1ccccc1)NO (centres undefined) | 2.46% | 
CC(Cc1ccccc1)NC=O (centres undefined) | 4.77% | 
ClC1C(Cl)C(Cl)C(Cl)C(Cl)C1Cl (centres undefined) | 0.538% | 
O=CC=O | 6.83% | 
COC([CH2][Hg])CNC(=O)c1ccccc1OCC(=O)O (centres undefined) | 5.83% | 
C[N+]1(C)C2CCC1CC(OC(=O)c1c[nH]c3ccccc13)C2 (centres undefined) | 4.41% | 
CC(=O)OO | 10.3% | 
[N-]=[N+]=CC(=O)OCC(N)C(=O)O (centres undefined) | 7.53% | 
CCC1(C)CC(=O)NC(=O)C1 | 1.44% [at 12.8 µM] | 
O=C(O)C(Cl)(Cl)Cl | 8.86% | 
C#CC(C)(O)CC (centres undefined) | 1.75% | 
O=S(=O)(O)c1cc(O)ccc1O | 5.76% [at 12.8 µM] | 
N#CN | 0.829% | 

— PubChem BioAssay (NCATS)
